Methyltransferases: Primary Screen for Target Class Profiling of Small Molecule Inhibitors of Methyltransferases; purified enzyme, MTase-Glo SAH luminescence; stronger effect = lower value; calls only at 40 µM; 25,000 tested, 3.9% active; AID 1745853, 2022; call rule not given here
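Each enzyme was assayed with SAM and its substrate. SAH formation detected by MTase-Glo luminescence; single-point 40 uM screen[…].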
MTase-Glo counter: Counterscreen for Target Class Profiling of Small Molecule Inhibitors of Methyltransferases. shares compounds with Methyltransferases. 180 tested, 6% active. MTase-Glo coupled enzymes, SAH conversion luminescence, no MTase. Potency, µM (doses to about 57.3 µM), for the others: top-dose activity change, negative = inhibition, actives largely listed as inhibitors. AID 1745851, 2022; active means well fitted inhibition curve with a large enough effect; inconclusive means small, poorly fitted or top-dose-only effect; further: potency means the concentration at half of the fitted maximal effect
Starred values were filed as active, the others as inactive; [ ] = another dose, or the depositor's remark. Shown is part of a subset that was picked to be rich in hits. On the % scale 0 is the no-effect control and ±100 the full control effect.

Results for O=C(CCc1nnc2n(Cc3ccccc3Cl)c(=O)c3ccccc3n12)NC1CCCCC1 ?
Methyltransferases: inactive

Results for COCCNC(=O)c1cc2n(n1)CC(C)(C(=O)NC1CCCC1)N(C)C2=O (stereo not drawn) ?
Methyltransferases: inactive

How did O=C(CSc1nnc2n(Cc3ccc(F)cc3)c(=O)c3ccccc3n12)Nc1cccc(Cl)c1 do in these assays?
Methyltransferases: inactive

Results for COc1ccccc1N1C(=O)c2cc3ccccc3n2CC1(C)C(=O)NC1CCCC1 (stereo not drawn) ?
Methyltransferases: inactive

Results for COc1cccc(N2C(=O)c3cc4ccccc4n3CC2(C)C(=O)NCc2ccccc2OC)c1 (stereo not drawn) ?
Methyltransferases: inactive

Results for CN1CCCC2(C1)CN(C)c1ccc(C(=O)NCC3CCCCC3)cc12 (stereo not drawn) ?
Methyltransferases: active; MTase-Glo counter: -1%[85.7 µM]

Results for Cn1c(=O)c2ccnn2c2ccc(C(=O)NCC3CCN(Cc4ccccc4F)CC3)cc21 ?
Methyltransferases: active; MTase-Glo counter: 0%

Results for Cn1nccc1-c1cc2c(cn1)CN(Cc1ccncc1)CCN2 ?
Methyltransferases: active; MTase-Glo counter: -3%[85.7 µM]

How did COC(=O)c1cc2n(n1)CC(C)(C(=O)NC1CCC(C)CC1)N(c1ccc(C)cc1C)C2=O (stereo not drawn) do in these assays?
Methyltransferases: inactive

How did CC1=CC(=O)CC(C)(C)[C@@]1(O)/C=C/C(C)O[C@@H]1O[C@H](CO)[C@@H](O)[C@H](O)[C@H]1O (stereo partly drawn) do in these assays?
Methyltransferases: inactive

Results for CCOCCCN1C(=O)c2cc3oc(C)cc3n2CC1(C)C(=O)NC1CCCCCC1 (stereo not drawn) ?
Methyltransferases: inactive

What do the screens show for `CCCn1c(=O)c2ccc(Cl)cc2n2c(=O)n(Cc3cccc(F)c3)nc12`?
Methyltransferases: inactive

What do the screens show for `CC1CCCC(NC(=O)C2(C)Cn3c(cc4occc43)C(=O)N2Cc2ccc(F)cc2)C1C` (stereo not drawn)?
Methyltransferases: inactive

Results for O=C(CCC[C@@H]1[C@H]2CCCN3CCC[C@@H](CN1Cc1ccccc1)[C@@H]23)Nc1cccnc1 ?
Methyltransferases: active; MTase-Glo counter: -4%

Results for Cc1cc2c(cc1S(=O)(=O)NCc1ccccc1)n(C)c(=O)n2C ?
Methyltransferases: inactive

How did COC(=O)c1ncn2c1C(=O)N(Cc1cccc(C)c1)C(C)(C(=O)NC1CCCCCC1)C2 (stereo not drawn) do in these assays?
Methyltransferases: inactive

Results for Cc1ccccc1-c1cc(O)c2c(c1)CN(C(=O)C1CCNCC1)CCO2 ?
Methyltransferases: inactive

Results for Cc1cnccc1NCCn1ccnc1-c1cc2n(n1)CCCNC2 ?
Methyltransferases: active; MTase-Glo counter: -2%

How did Cc1cc2c(cc3n2CC(C)(C(=O)NC2CCCCCC2)N(CCCN2CCCCC2)C3=O)o1 (stereo not drawn) do in these assays?
Methyltransferases: inactive

What do the screens show for `CC1(C(=O)NC2CCCC2)Cn2c(ccc2-c2ccco2)C(=O)N1CCCN1CCOCC1` (stereo not drawn)?
Methyltransferases: inactive

How did CC1(C)CCC[C@]2(C)C1CC=C(CO)[C@H]2CC/C(=C/CO)CO (stereo partly drawn) do in these assays?
Methyltransferases: inactive

How did O=C(NC1CCCC1)c1ccc2c(c1)n(Cc1cccc(F)c1)c(=O)c1ccnn12 do in these assays?
Methyltransferases: inactive

How did CN(C)c1nc2c(c(N3C[C@@H](CN4CCCC4)[C@@H](CO)C3)n1)CCCC2 do in these assays?
Methyltransferases: active; MTase-Glo counter: 14µM*

What do the screens show for `CCOC(=O)c1cc2n(n1)CC(C)(C(=O)NCc1ccc(F)cc1)N(c1ccc(OC)cc1)C2=O` (stereo not drawn)?
Methyltransferases: inactive

How did Cc1ccc(N2C(=O)c3cc4sccc4n3CC2(C)C(=O)NC2CCC(C)CC2)cc1C (stereo not drawn) do in these assays?
Methyltransferases: inactive

How did COc1ccc(-c2n[nH]n3c2nc(=O)c2ccc(C(=O)NCCCc4ccccc4)cc23)cc1 do in these assays?
Methyltransferases: inactive

What do the screens show for `CC(C)CCNC(=O)CCc1nnc2n(Cc3ccccc3Cl)c(=O)c3ccccc3n12`?
Methyltransferases: inactive

How did Cc1ccc(Cl)cc1NC(=O)Cn1nc2n(CCC(C)C)c(=O)c3ccccc3n2c1=O do in these assays?
Methyltransferases: inactive

Results for COC(=O)c1cc2n(n1)CC(C)(C(=O)NC1CCCCC1)N(CCc1cccs1)C2=O (stereo not drawn) ?
Methyltransferases: inactive

Results for COc1ccc(NC(=O)C(C)(C)Oc2nn(CC3CC3)c3ccc(CN4CCCC4)cc23)cc1 ?
Methyltransferases: active; MTase-Glo counter: 5%

Results for COc1ccccc1NC(=O)Cn1nc2n(CCCOC(C)C)c(=O)c3ccccc3n2c1=O ?
Methyltransferases: inactive

Results for CCOC(=O)c1cccc(NS(=O)(=O)c2ccc3[nH]c(=O)[nH]c3c2)c1 ?
Methyltransferases: inactive

Results for Cc1ccc(CNC(=O)Cn2c(=O)c3ccc(Cl)cc3n3nncc23)cc1 ?
Methyltransferases: inactive

Source: PubChem
